# Compound activity: PubChem BioAssay, The Scripps Research Institute Molecular Screening Center
# Only a selection was taken, and hits are over-represented in it overall.
# TTR transcr act: increases transthyretin transcription; SH-SY5Y TTR promoter Gaussia luciferase, luminescence; 100% = recombinant luciferase protein wells; activation, % at 16.7 µM; 92,000 compounds, 1.3% hits;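 active = activation above the mean of all tested compounds plus 3 SD, cut at about 9.5% in these data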;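 also: cells exposed to compounds for one day before reading; 0% = median of all test compound wells on the plate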
# TTR inh HuH7: HuH7 TTR transcription inhibition, counter-screen | HuH7 TTR promoter-Gaussia luciferase reporter, luminescence | 1,100 compounds, 4% hits | AID 1117279 | shares compounds with TTR transcr act | inhibition, % at 16.7 µM;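 active = average inhibition above the solvent-only control wells' mean plus 3 SD, cut at about 15% in these data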;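 also: 0% = cells with DMSO only and 100% = cells with inhibitor control FD; inhibitors lower well luminescence so higher value means more inhibition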
# TTR act confirm: human TTR transcription activation, confirmation. AID 1117280. SHSY5Y TTR promoter Gaussia luciferase, luminescence; 100% = purified Lucia enzyme wells, no cells. 1,100 tested, under 10 active. shares compounds with TTR transcr act. activation, % at 16.7 µM;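 active = mean activation above a set limit taken from the earlier primary screen, cut at about 11% in these data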;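 also: 0% = DMSO-treated cells and 100% = recombinant Lucia luciferase without cells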
# Starred values were filed as active, the others as inactive.
SMILES,TTR transcr act,others
O=C(c1ccc(C(F)(F)F)cc1)C1CCCN(C(=O)CCc2cnccn2)C1 (configuration not stated),-2.1,
CCOc1ccccc1N1CCN(C(=S)NCc2ccc(Cl)cc2)CC1,3.5,
Cc1cn([C@H]2C[C@H](O)[C@@H](CNC(=O)[C@H]3CCC(=O)N3)O2)c(=O)[nH]c1=O,1.6,
C/C=C\C=C/C(=O)Nc1cccc(C2=NOC3(C2)C[C@H](C(N)=O)N(C(=O)CC)C3)c1 (some centres not stated),-1.9,
O=C(CSc1cccc[n+]1[O-])Nc1ccc(Br)cc1Br,0.2,
CCc1noc(C)c1C(=O)OC(C)C(=O)Nc1ccc2c(c1)OCO2 (configuration not stated),-0.2,
CCOC(CCNC(=O)c1cn(-c2cccc(C)n2)cn1)OCC,0.6,
CCc1ccc(NC(=O)CCc2c(C)nn(-c3ccc(N4CCCCC4)nn3)c2C)cc1,-2.4,
O=C(COC(=O)Cc1ccc(F)cc1)NC1CCCCC1,-2.0,
O=C(NCc1ccccc1)OCCN1C(=O)CCC12CCCCC2,0.5,
O=C(Nc1ccc(Cl)cc1)Nc1nnc(SCc2ccccc2)s1,-3.4,
O=C1NC(=S)S/C1=C1\Sc2ccccc2N1CCCS(=O)(=O)O,0.9,
COc1cccc(C2CC(=O)Nc3n[nH]c(-c4ccccc4)c32)c1OC (configuration not stated),0.6,
O=C(NNC(=O)C1CCCCC1)c1cnccn1,12.5*,TTR inh HuH7=-8.6;TTR act confirm=0.1
CS(=O)(=O)N1CCN(c2ccccc2NC(=O)C(c2ccccc2)c2ccccc2)CC1,-0.6,
CC1(C)C([N+](=O)[O-])C(c2ccc(Cl)cc2)NC(c2ccc(Cl)cc2)C1[N+](=O)[O-] (configuration not stated),1.9,
Cn1ccs/c1=N\C(=O)Nc1ccccc1,51.7*,TTR inh HuH7=-3.4;TTR act confirm=1.3
Cc1ccc(N/C=C/C(=O)c2sc(-c3ccccc3)nc2C)cc1,-1.0,
N#CC[C@H](Cc1ccccc1)N1CC[C@@H](O)CCC1=O,-1.3,
COC(=O)COc1cc(OCC(=O)OC)c2c(C)c(Cl)c(=O)oc2c1,-0.9,
CC(=O)c1ccc(NC(=O)CSCC(=O)Nc2ccc3ccccc3c2)cc1,10.6*,TTR inh HuH7=-26.3;TTR act confirm=4.0
Cc1cc(C)c(NC(=O)CSc2cccc[n+]2[O-])c(C)c1,0.6,
Cc1cccc(CCNS(=O)(=O)c2ccc3c(c2)n(C)c(=O)c(=O)n3C)c1,2.8,
O=[N+]([O-])c1ccc(C=NN2CCNC2=S)o1,10.0*,TTR inh HuH7=7.7;TTR act confirm=0.9
O=C(COC(=O)c1ccccn1)Nc1cccc(Cl)c1Cl,1.5,
SMILES,TTR transcr act,others
CN(C)C(=S)NC(=O)C12CC3CC(C)(CC(C)(C3)C1)C2,-2.2,
COc1ccc(NC(=O)CCNC(=O)c2ccccc2)cc1S(N)(=O)=O,31.5*,TTR inh HuH7=-12.1;TTR act confirm=-0.4
O=C1NC(Cc2c[nH]c3ccccc23)C(=O)N1Cc1cccc2ccccc12 (configuration not stated),-0.2,
Cc1ccc(N=Cc2cc(C)n(C3CCCC3)c2C)cc1,-0.7,
COc1cccc(C(=O)NOCc2ccccc2)c1OC,1.2,
CCCn1c(N)c(N(CCOC)C(=O)c2cccc(F)c2)c(=O)[nH]c1=O,-1.0,
Cc1nn(C(C)C(=O)NCCCN(Cc2ccccc2)C(C)C)c(=O)c2c1sc1ccccc12 (configuration not stated),10.3*,TTR inh HuH7=-15.4;TTR act confirm=1.9
COC(=O)c1ccc(SCC(=O)NCc2ccccc2)c([N+](=O)[O-])c1,-0.7,
CC1(C(=O)NS(=O)(=O)c2ccccc2)CCN1C(=O)Cc1cccc2ccccc12 (configuration not stated),-2.1,
c1ccc(-c2nnc(-c3ccccn3)nc2NC2CCCCC2)cc1,-2.8,
COc1ccc(-n2c(C)cc(C(=O)COC(=O)Cn3cnc4ccccc43)c2C)cc1,-3.3,
COc1ccc(/C=C/C(=O)Oc2ccc(/C=N/NC(=O)c3ccccc3)cc2)cc1OC,-0.8,
CN(C)CCCNC(=O)c1cc(C(=O)Cc2ccccc2)c[nH]1,21.3*,TTR inh HuH7=-10.9;TTR act confirm=-0.1
CC(=O)Nc1ccccc1C(=O)C(=O)Nc1cccc(C(=O)NCc2ccccc2)c1,-0.9,
CCOC(=O)CN1NC2(CCCCCC2)NC1=S,0.0,
Cc1nnc(SCC(=O)NN2C(=O)NC3(CCCCC3)C2=O)s1,11.2*,TTR inh HuH7=-5.5;TTR act confirm=-0.7
CC12CC3(C)CC(C)(C1)CC(C(=O)NC(=S)N1CCOCC1)(C2)C3,0.1,
C=CCn1cccc(/C=C/C(=O)c2ccc(C(C)(C)C)cc2)c1=S,2.2,
CC(C)OC(=O)C1C(=O)CC(C)(O)C(C(=O)OC(C)C)C1c1cccnc1 (configuration not stated),12*,
CN1CCc2c(c3c(n2C)CCN(C)[C@@H]3c2cccnc2)[C@H]1c1cccnc1,1.7,
COc1cccc(C2CC(c3cccs3)=NN2C(=S)Nc2ccccc2)c1OC (configuration not stated),2.1,
COc1cc(CN2CCC(C(=O)NC3CCCC3)CC2)cc(OC)c1O,-0.5,
COCC(C)NC(=O)/C(=C/c1ccccc1)c1ccccc1 (configuration not stated),-1.1,
Cc1ccc(C)c(NC(=O)Cc2coc3cc4c(cc23)CCC4)c1,-1.0,
C[C@@H]1CCCCCCCCC(=O)OCCN(C(=O)OC(C)(C)C)[C@H](C)CCCCCCCCC(=O)OCCN(C(=O)OC(C)(C)C)[C@H](C)CCCCCCCCC(=O)OCCN(C(=O)OC(C)(C)C)[C@H](C)CCCCCCCCC(=O)OCCN1C(=O)OC(C)(C)C,19.0*,
